Screening data from PubChem BioAssay.
Casp1 inh – blocks human caspase-1 allosterically or competitively. P29466. Caspase-1 enzyme, Ac-WEHD-AFC fluorogenic rate. Potency, µM (highest dose often 57.5 µM), inactives show top-dose activity change, negative = inhibition, most hits filed as inhibitors. hit rate 0.03% among 75,000;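 note: plate controls were vehicle for no effect and no substrate for full effect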
Target sequence (P29466 120-297 limits assumed): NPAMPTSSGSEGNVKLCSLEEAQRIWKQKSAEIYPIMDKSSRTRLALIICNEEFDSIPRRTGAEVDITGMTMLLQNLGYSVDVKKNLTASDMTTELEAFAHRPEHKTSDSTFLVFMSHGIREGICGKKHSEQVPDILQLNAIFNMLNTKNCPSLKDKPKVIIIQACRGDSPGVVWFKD
Target sequence (P29466 317-404 limits assumed): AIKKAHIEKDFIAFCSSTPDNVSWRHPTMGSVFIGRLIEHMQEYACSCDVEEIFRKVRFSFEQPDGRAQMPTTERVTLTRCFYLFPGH
HEK293 cAMP ctrl – parental HEK293 cAMP activation (counter-screen); hit rate 2.5% among 73,000; parental HEK293 CNG cAMP sensor, membrane potential fluorescence; Potency, µM (highest dose often 57.1 µM), inactives show at the top dose activation, most hits filed as activators; AID 938; note: % of control where 0% means no effect; nearly all actives have a fitted effect of over 55% in size
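Parental HEK 293 cells stably expressing a modified CNG channel (no TSHR) report cAMP rise as membrane depolarization. Membrane potential dye with 100 uM RO 20-1724 was loaded for 60 min at room temperature, then compound added for 30 min; fluorescence read at 590 nm.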
Casp7 inh – caspase-7 (human) inhibition, allosteric or competitive; P55210; recombinant caspase-7, Ac-DEVD-AFC fluorescence rate; Potency, µM (doses to about 57.5 µM), for the others: at the highest dose activity change, negative = inhibition, most hits filed as inhibitors; hit rate 0.02% among 75,000; AID 889; active = well fitted inhibition curve with a large enough effect in the main read-out, with a control signal flat, not every such curve was filed as active; inconclusive = small, poorly fitted or top-dose-only effect, or a change in a side signal; note: % of control where 0% means no effect
Target sequence (P55210 24-198 limits assumed): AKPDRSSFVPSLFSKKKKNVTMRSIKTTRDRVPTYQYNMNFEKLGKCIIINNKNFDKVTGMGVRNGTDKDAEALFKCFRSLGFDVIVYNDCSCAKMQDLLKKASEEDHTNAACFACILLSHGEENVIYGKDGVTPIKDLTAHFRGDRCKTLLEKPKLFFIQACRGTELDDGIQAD
Target sequence (P55210 207-303 limits assumed): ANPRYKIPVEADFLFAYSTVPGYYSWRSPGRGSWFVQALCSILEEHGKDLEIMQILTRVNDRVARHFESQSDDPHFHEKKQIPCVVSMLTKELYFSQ
TSHR ag – activates the human thyroid stimulating hormone receptor. hit rate 0.48% among 73,000. AID 926. Potency, µM (highest dose often 57.1 µM), inactives show at the highest dose activation, hits mostly activators. HEK293-CNG-TSHR cells (CNG channel as cAMP sensor), membrane potential dye, cAMP; active = well fitted activation curve with a large enough effect in the main read-out, with a control signal flat, not every such curve was filed as active; inconclusive = small, poorly fitted or top-dose-only effect, or a change in a side signal; inactive = no such curve, though single readings can be large or run the other way; % of control where 0% means no effect;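 note: the control signal comes from parental cells without the receptor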
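HEK 293 cells stably expressing TSHR and a cAMP-gated CNG channel; parental CNG-only cells as counterscreen. Cells preloaded 60 min with membrane potential dye plus 100 uM RO 20-1724, then compound 30 min; fluorescence read at 590 nm.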
An asterisk follows results filed as active; u = inconclusive; x = no result shown; [ ] = another dose, or the depositor's remark. Only some compounds are listed: those with a hit (about 2.6% of all), similar ones and a draw of the others. Unless noted, calls come from the whole dose curve; as a rule, active = well fitted curve in the direction sought with a large enough effect; inconclusive = small, poorly fitted or top-dose-only effect, or another doubt; inactive = no such curve, though single readings can be large; an effect the other way counts as inactive or inconclusive. Potency is the fitted concentration of half-maximal effect.

SMILES | Casp1 inh | HEK293 cAMP ctrl | Casp7 inh | TSHR ag
Cc1cc(C)n(-c2nc3ccccc3c(=O)n2OCC(=O)Nc2c(C)cccc2C)n1 | -13% | 27% | 0% | 13µM*
O=S(=O)(CCc1nnc(-c2ccccc2)o1)c1ccc2ccccc2c1 | 1% | 5% | 0% | 8%
CCOC(=O)NCc1ccc2c(c1)cc(C)n2C | -9% | 7% | -15% | 1%
COc1ccc(Oc2ncc3nc(-c4cccc(C#N)c4)c(=O)n(Cc4cccc(OC)c4)c3n2)cc1 | u | 25µM* | -29% | u
N#C[C@H](c1ccccc1)N1CCCN([C@@H](C#N)c2ccccc2)C1c1ccccc1O (stereo not given in full) | 9%[11.5 µM] | -1%[11.4 µM] | 3%[11.5 µM] | 7%[11.4 µM]
Cc1ccc(SCC(=O)NCc2ccco2)cc1 | -2% | 11% | -1% | 11%
CCOc1nc(-c2ccccc2)ccc1-c1noc(-c2ccc(OC)c(OC)c2)n1 | -2% | 6% | 2% | x
O=C(NCc1ccco1)C1CCN(C(=O)c2cc3sccc3n2Cc2ccc(Cl)cc2)CC1 | -4% | 13µM* | -3% | u
COC(=O)c1cc2sccc2n1CC(=O)Nc1cccc(SC)c1 | -1% | 25µM* | -3% | u
CCOC(=O)OC(C)OC(=O)C1N2C(=O)C(NC(=O)C(N)c3ccccc3)C2SC1(C)C (stereo not given) | -4% | x | 1% | x
O=C(OCC(=O)N1CCN(C(=O)c2ccco2)CC1)c1ccccc1OCc1ccc(Cl)cc1 | -2% | 25µM* | -3% | u
CCCn1c(NC(=O)c2ccc(C)cc2)nc2ccccc21 | -1% | 25µM* | -2% | u
COC(=O)[C@@]1(Cc2ccc(OC)cc2)[C@H]2c3cc(C(=O)N4CCCC4)n(Cc4ccc(S(C)(=O)=O)cc4)c3C[C@H]2CN1C(=O)c1ccccc1 | -6% | 20µM* | -6% | u
O=C(Nc1c2c(nn1-c1ccc(Cl)cc1)CS(=O)(=O)C2)c1ccc2c(c1)OCO2 | -2% | 25µM* | -2% | u
O=C(NC1CCCCC1)NC1CCN(S(=O)(=O)Cc2ccccc2)CC1 | 0% | 9% | 1% | -18%
COc1cccc(-c2nnc(SCC(=O)N(C(C)C)C(C)C)o2)c1 | 1% | 16µM* | 1% | u
Cc1cc(O)c(-c2n[nH]c3c2C(c2cccc(O)c2)N(Cc2cccnc2)C3=O)cc1Cl (stereo not given) | -2% | -2% | 32µM* | 27%
Cc1sc2nc(SCC(=O)NCc3ccco3)n(-c3ccccc3)c(=O)c2c1C | 0% | -7% | 1% | x
CC1CCN(CC(=O)Nc2sc3c(c2C#N)CCC3)CC1 | 1% | 7.9µM* | -1% | u
Cc1nc2ccccc2n1-c1nc(-c2ccco2)cc(C(F)(F)F)n1 | 1% | 3.2µM* | -2% | u
O=c1cnnc(SCCc2ccccc2)[nH]1 | u | 32µM* | u | u
CCCCN1CCC[C@@H]1CNC(=O)c1cc(C#N)c2ccccc2c1OC | 2% | 3% | 1% | 12%
COC(=O)c1ccc(COC(=O)C23CC4CC(CC(O)(C4)C2)C3)o1 | -2% | 7% | -1% | 25µM*
CCN(C(=O)c1ccc(C(C)(C)C)cc1)c1nnc(Cn2nnc3ccccc32)s1 | -3% | 25µM* | -5% | u
CCc1cc2c(nc1CC)CCN(CC/C(C)=N/O[C@@H](C)CN1CCCc3nc(C)c(C)cc31)C2 | -2%[11.5 µM] | 30%[11.4 µM] | -10%[11.5 µM] | 19%[11.4 µM]
SMILES | Casp1 inh | HEK293 cAMP ctrl | Casp7 inh | TSHR ag
C=CCn1c(SC(C)C(=O)NCc2ccc3c(c2)OCO3)nnc1C1CCCCC1 (stereo not given) | -1% | 2.5µM* | 0% | u
CC(C)OC(=O)CSc1nnc(-c2ccco2)n1N | -2% | 2% | 0% | 2%
CCn1c(SCc2ccc(OC)cc2)nnc1-c1ccncc1 | -4% | 25µM* | -5% | u
Cc1nonc1NC(=O)CSc1nc(C2CCCCC2)nc2ccccc12 | -6% | 25µM* | -2% | u
Cc1ccc(Cn2nnc3c(=O)n(Cc4cccc(C)c4)cnc32)cc1 | -3% | u | -3% | u
COc1ccc(Oc2ncc3nc(C)c(=O)n(Cc4cccc(OC)c4)c3n2)cc1 | -5% | 25µM* | -4% | u
O=C1c2ccccc2C(=O)N1CCCc1nc(-c2ccc(Cl)cc2)no1 | 1% | 0.16µM* | -3% | u
Cc1cc2cc(CN(Cc3ccc4c(c3)OCO4)C(=O)c3cnccn3)c3nnnn3c2cc1C | 2% | 32µM* | 0% | u
CC1(C)Oc2cc3c(cc2O1)OC(C)(C)O3 | 2%[11.5 µM] | 3.2µM* | 4%[11.5 µM] | u
COc1ncc2nc(-c3ccc(F)cc3)c(=O)n(CCC#N)c2n1 | -2% | 16% | -5% | -9%
C=CCC1(c2ccccc2)Oc2ccc(C)cc2-c2nc3cc(Cl)c(Cl)cc3nc21 (stereo not given) | 0%[11.5 µM] | -4%[11.4 µM] | -1%[11.5 µM] | -6%[11.4 µM]
COc1cccc(Oc2c(C)oc3c(CN4CCOCC4)c(O)ccc3c2=O)c1 | 0% | 14% | -1% | 3%
O=C(Nc1ccc(Cl)cc1C(=O)O)c1ccc2c(c1)C(=O)N(Cc1ccco1)C2=O | 0% | -19% | 1% | -14%
c1ccc(N(c2ccccc2)c2nc(-n3ccnc3)nc(-n3ccnc3)n2)cc1 | -3% | 25µM* | -6% | u
Cn1c(=O)c2c(nc(CN3CCc4ccccc4C3)n2CCc2ccccc2)n(C)c1=O | 2% | 5µM* | -1% | u
CCn1c(SCC(=O)Nc2ccccc2-c2ccccc2)nnc1-c1ccoc1C | 1% | u | -1% | u
Cc1cc(Cl)ccc1OC(C)C(=O)Nc1ccccc1N1CCOCC1 (stereo not given) | 2% | 25µM* | -1% | u
C[N+](C)(C)CC(=O)N/N=C\c1ccncc1 | -3%[11.5 µM] | -3%[11.4 µM] | -1%[11.5 µM] | 3%[11.4 µM]
Cc1cc(C(=O)CSc2nnc(-c3cccs3)n2Cc2ccccc2)c(C)n1C | -3% | u | -2% | u
COC(=O)[C@@]1(Cc2ccc(F)cc2)[C@H]2c3cc(C(=O)N(C)C)n(Cc4ccccc4)c3C[C@H]2CN1C(=O)c1ccccc1 | -5% | 10µM* | -8% | u
CCN1CCN(c2ncc3c(n2)CC(c2cc(OC)c(OC)c(OC)c2)CC3=O)CC1 (stereo not given) | 2% | 10µM* | -2% | u
CCOC(=O)N1CCN(Cc2cc(=O)oc3ccc4ccccc4c23)CC1 | -3% | 25µM* | -3% | u
COc1cccc(/C=N/NC(=O)c2cc(-c3ccc(C)cc3)n[nH]2)c1O | -3% | 14% | -9% | 24%
Cn1cccc1C(=O)N1CCC2(CCCN(C(=O)Nc3cccc(F)c3)C2)CC1 | -2% | 17% | -1% | 10%
CS(=O)(=O)Nc1cccc(-c2cncnc2-n2ccnc2)c1 | 0% | 0% | 1% | 4%
CCCn1c(-c2ccc(F)cc2)nc2c(NCC(C)(C)CN(C)C)nc(C)nc21 | -7% | 25µM* | -2% | u
Cc1cc(C)c2c(CC(=O)NCc3ccco3)coc2c1 | 2% | 17% | -2% | 32µM*
COc1ccc(S(=O)(=O)Nc2ccccc2C(=O)O)cc1 | -2% | -5% | 0% | -1%
